Values joined by “and” are separate entries in the source; they are usually repeats but may differ in a detail not shown here. Equal entries are not always repeated. Records with an inconclusive call do not appear. Some compounds were tested as several samples or in several runs, with calls that do not always agree. Active and inactive are the calls of the source. Unless noted, the call rests on the fitted dose curve.

A short description of assay [1]: Nuclear factor erythroid 2-related factor 2/antioxidant responsive element (Nrf2/ARE) small molecule agonists: qHTS cell viability counter screen in human keratinocytes (AID 1919968; active means well fitted curve in the direction sought with a large enough effect in the repeat runs; an effect the other way counts as inactive or inconclusive; further: nearly all actives have a fitted effect of over 55% in size; further: potency means the concentration at half of the fitted maximal effect). The method in brief:
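KeratinoSens HaCaT cells, 1,500/well, preincubated 5 h, then exposed to compounds in DMSO for 23 h at 37 C/5% CO2. Viability read as CellTiter-Fluor fluorescence after 1 h, in the same wells as the ARE-luciferase read.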

A short description of assay [2]: Nuclear factor erythroid 2-related factor 2/antioxidant responsive element (Nrf2/ARE) small molecule agonists: luciferase reporter gene qHTS assay in human keratinocytes (AID 1919969). Further: nearly all actives have a fitted effect of over 35% in size. Further: potency means the concentration at half of the fitted maximal effect. On the technique in general: In a reporter assay the amount or activity of a reporter protein is the signal.
Assay [3] addresses Gonadotropin-releasing hormone receptor (Homo sapiens) (UniProt P30968). The assay can be described thus: Human gonadotropin-releasing hormone receptor (GnRHR) small molecule agonists, calcium flux assay in GnRHR-HEK293 cells (AID 1920063). Further: nearly all actives have a fitted effect of over 35% in size. In short, it runs like this:
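HEK293 cells stably expressing human GnRHR were dye-loaded for 1 h at 37 C. Compound was added in agonist mode and fluorescence (Ex/Em 480/540) recorded kinetically for 3 min. Fifteen concentrations, triplicates.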

Assay [4] has as its target KiSS-1 receptor (Homo sapiens) (UniProt Q969F8). Put plainly: Human kisspeptin (KISS1R) small molecule agonists, calcium flux assay in KISS1R-HEK293 cells (AID 1920064; active means well fitted curve in the direction sought with a large enough effect in the repeat runs; an effect the other way counts as inactive or inconclusive). The method in brief: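 HEK293 cells stably expressing human KISS1R were loaded with calcium dye for 1 h at 37 C, then given compound; fluorescence (Ex/Em 480/540) was read kinetically for 3 min. Fifteen concentrations, triplicate.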
A general note: A change in cytosolic calcium serves as a functional read-out for many receptors and channels.

The nature of assay [5]: G protein-coupled receptor (GPCR) small molecule agonists, calcium flux assay: HEK293 wild type cell line counter screen (AID 1920065). The method in brief:
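Wild-type HEK293 cells plated 18 h, loaded with calcium dye 1 h at 37 C, then compounds added in agonist mode (ATP as positive control). Kinetic fluorescence Ex/Em 480/540 recorded 3 min at 1 sec intervals; 15 concentrations, triplicate.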

Assay [6] in a line: p53 small molecule agonists, cell-based qHTS assay with human liver microsomes (AID 1963577). The method in brief: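 Fluorescence of the beta-lactamase reporter in p53RE-bla cells, detected with LiveBLAzer substrate (2 h, room temperature, dark), served as the read-out after 16 h compound exposure at 37 C with human liver microsomes and NADPH, each 0.5 mg/mL final.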
In general terms: Quantitative high-throughput screening tests each substance at several concentrations.

Assay [7] is described as follows: p53 small molecule agonists, cell-based qHTS assay with human liver microsomes: qHTS cell viability counter screen (AID 1963579). Further: nearly all actives have a fitted effect of over 45% in size. In short, it runs like this:
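Cytotoxicity counter screen: p53RE-bla, 4,000 cells/well; 5 h settle, 37 C/5% CO2; cpd + HLM 0.5 mg/mL + NADPH 0.5 mg/mL (final); 16 h, 37 C; CellTiter-Glo, 30 min RT, luminescence.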

Assay [8] in a line: p53 small molecule agonists, cell-based qHTS assay with rat liver microsomes: qHTS cell viability counter screen (AID 1963580). Further: nearly all actives have a fitted effect of over 45% in size. Further: potency means the concentration at half of the fitted maximal effect. The method in brief:
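Intracellular ATP, by CellTiter-Glo luminescence, defines viability. HCT-116 p53RE-bla cells, 4,000 per well, were compound-treated in the presence of rat liver microsomes and NADPH for 16 h at 37 C.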

Assay [9] is described as follows: p53 small molecule agonists, cell-based qHTS assay: qHTS cell viability counter screen (AID 1963581). Further: nearly all actives have a fitted effect of over 45% in size. Further: potency means the concentration at half of the fitted maximal effect. In short, it runs like this:
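p53RE-bla HCT-116 cells, compounds added 5 h after plating and incubated 16 h at 37 C. Cytotoxicity measured in the same wells as intracellular ATP by CellTiter-Glo luminescence after 30 min at room temperature.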

Assay [10] in a line: p53 small molecule agonists, cell-based qHTS assay (AID 1963582; active means well fitted activation curve with a large enough effect in the signal ratio in the repeat runs, not every such curve was filed as active; the % refers to the signal ratio). In short, it runs like this:
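p53RE-bla reporter cells, compounds added in DMSO after 5 h plating, incubated 16 h at 37 C. Beta-lactamase read via 2 h room-temperature LiveBLAzer B/G FRET substrate, fluorescence intensity.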

Assay [11] can be described thus: cAMP Responsive Elements (CRE) small molecule agonists, cell-based qHTS assay (AID 1963590). The method in brief: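 CRE-bla HEK 293T cells, 2,000/well in DMEM with 10% dialyzed FBS and 25 mM HEPES, pre-incubated 18 h at 37 C, then exposed to compound 3 h at 37 C. Beta-lactamase reporter read with LiveBLAzer B/G FRET substrate after 2 h at room temperature.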
Assay [12] is described as follows: cAMP Responsive Elements (CRE) small molecule antagonists, cell-based qHTS assay (AID 1963591; active means well fitted inhibition curve with a large enough effect in the signal ratio in the repeat runs, not every such curve was filed as active; the % refers to the signal ratio). In short, it runs like this: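 CRE-bla HEK293T cells plated 18 h, then given compound plus NKH477 at 0.25 uM final for 3 h at 37C. Beta-lactamase reporter read with LiveBLAzer B/G FRET substrate after 2 h at room temperature.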
Assay [13] has as its target Beta-2 adrenergic receptor (Homo sapiens) (UniProt P07550). The assay can be described thus: Adrenergic beta2 receptor (ADRB2) small molecule antagonists, cell-based qHTS assay (AID 1963592). Further: series mostly up to about 92 µM; nearly all actives have a fitted effect of over 50% in size. In short, it runs like this: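 Cells (CHO, stable ADRB2 overexpression) incubated 18-20hr at 37C; compounds added from DMSO; agonist mix (1nM isoproterenol, 100uM IBMX, 25uM Ro-20-1724) added; 0.5hr RT; d2-cAMP and anti-cAMP-cryptate added; 1hr RT; 665/615 nm read.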

In assay [14] the target is D(2) dopamine receptor (Homo sapiens) (UniProt P14416). The assay can be described thus: Dopamine D2 receptor (DRD2) small molecule agonists, cell-based qHTS assay (AID 1963594). Further: nearly all actives have a fitted effect of over 35% in size. The method in brief:
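cAMP accumulation in DRD2-HEK293 cells measured by HTRF after 1 h detection; compounds added 10 min before NKH477 (200nM […]) forskolin-analogue stimulation, 30 min at room temperature, with Ro20-1724 present at 0.1 mM final.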

Assay [15] shares this target. The assay can be described thus: Dopamine D2 receptor (DRD2) small molecule antagonists, cell-based qHTS assay (AID 1963595; active means well fitted inhibition curve with a large enough effect in the signal ratio in the repeat runs, with a control signal flat; the % refers to the signal ratio; further: potency means the concentration at half of the fitted maximal effect). In short, it runs like this: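 Antagonist mode in DRD2-HEK293 cells: after compound addition with 0.1 mM Ro20-1724, cells received quinpirole (12 nM) and NKH477 (200 nM) for 30 min at room temperature; HTRF cAMP read after 1 h detection.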
The target in assay [16] is 5-hydroxytryptamine receptor 2A (Homo sapiens) (UniProt P28223). Put plainly: 5-hydroxytryptamine receptor 2A (HTR2A) small molecule antagonists, cell-based qHTS assay (AID 1963586). Further: nearly all actives have a fitted effect of over 45% in size. The method in brief:
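Antagonist-mode intracellular calcium assay: DOI (4 nM) added after 5 min compound pre-incubation at room temperature to dye-loaded HTR2A-CHO cells. Fluorescence followed for 3 min, sampled every second.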

The target is the same in assay [17]. The assay can be described thus: 5-hydroxytryptamine receptor 2A (HTR2A) small molecule agonists, cell-based qHTS assay (AID 1963587). Further: nearly all actives have a fitted effect of over 30% in size. In short, it runs like this: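 Kinetic calcium-flux fluorescence (2 min, 1 sec intervals) after compound addition in agonist mode. HTR2A-CHO cells were cultured 18 h, then dye-loaded 1 h at 37 C.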
Assay [18] deals with Muscarinic acetylcholine receptor M1 (Homo sapiens) (UniProt P11229). The assay can be described thus: Cholinergic receptor muscarinic 1 (CHRM1) small molecule antagonists, cell-based qHTS assay (AID 1963588). Further: nearly all actives have a fitted effect of over 40% in size. Further: potency means the concentration at half of the fitted maximal effect. The method in brief:
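CHRM1-CHO calcium-flux assay, antagonist mode. Cells were seeded 18 h, dye-loaded 1 h at 37 C and given compound for 5 min at RT, then acetylcholine was added at 50nM. FDSS fluorescence was read 3 min; 15 concentrations, three runs.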

The target is the same in assay [19]. Put plainly: Cholinergic receptor muscarinic 1 (CHRM1) small molecule agonists, cell-based qHTS assay (AID 1963589). Further: nearly all actives have a fitted effect of over 35% in size. In short, it runs like this:
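CHO cells stably expressing human CHRM1 were loaded with calcium dye for 1 h at 37 C, then compound was added in agonist mode. Intracellular calcium fluorescence was followed kinetically at 1 s intervals. Fifteen concentrations were tested in three independent runs.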

A short description of assay [20]: p53 small molecule agonists, cell-based qHTS assay with rat liver microsomes (AID 1963578). In short, it runs like this:
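Cells carrying a p53 response element–beta-lactamase reporter were plated and rested 5 h, then dosed with compound in DMSO plus rat liver microsomes and NADPH, each at 0.5 mg/mL final. After 16 h at 37 C, LiveBLAzer substrate was added for 2 h.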

Beta-2 adrenergic receptor (Homo sapiens), sequence (P07550 whole entry, looked up): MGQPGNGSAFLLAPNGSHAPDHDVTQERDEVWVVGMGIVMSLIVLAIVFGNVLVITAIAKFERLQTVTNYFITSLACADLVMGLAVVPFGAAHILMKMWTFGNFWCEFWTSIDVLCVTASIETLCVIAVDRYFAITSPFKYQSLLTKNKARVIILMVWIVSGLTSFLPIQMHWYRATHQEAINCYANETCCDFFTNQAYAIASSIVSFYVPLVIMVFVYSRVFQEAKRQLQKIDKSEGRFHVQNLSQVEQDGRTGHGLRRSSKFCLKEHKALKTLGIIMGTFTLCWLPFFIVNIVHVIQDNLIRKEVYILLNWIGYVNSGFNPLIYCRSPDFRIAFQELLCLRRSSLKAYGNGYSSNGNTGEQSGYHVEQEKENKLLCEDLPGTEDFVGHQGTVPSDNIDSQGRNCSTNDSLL
Gonadotropin-releasing hormone receptor (Homo sapiens), sequence (P30968 whole entry, looked up): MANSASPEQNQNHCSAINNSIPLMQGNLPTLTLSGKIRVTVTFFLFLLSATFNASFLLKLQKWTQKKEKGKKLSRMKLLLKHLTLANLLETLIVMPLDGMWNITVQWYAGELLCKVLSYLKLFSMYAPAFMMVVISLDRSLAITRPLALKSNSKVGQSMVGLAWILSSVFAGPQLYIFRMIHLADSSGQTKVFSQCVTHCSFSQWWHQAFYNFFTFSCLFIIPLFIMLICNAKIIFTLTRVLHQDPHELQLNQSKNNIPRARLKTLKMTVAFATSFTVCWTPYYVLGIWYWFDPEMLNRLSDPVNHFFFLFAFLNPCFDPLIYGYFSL
5-hydroxytryptamine receptor 2A (Homo sapiens), sequence (P28223 whole entry, looked up): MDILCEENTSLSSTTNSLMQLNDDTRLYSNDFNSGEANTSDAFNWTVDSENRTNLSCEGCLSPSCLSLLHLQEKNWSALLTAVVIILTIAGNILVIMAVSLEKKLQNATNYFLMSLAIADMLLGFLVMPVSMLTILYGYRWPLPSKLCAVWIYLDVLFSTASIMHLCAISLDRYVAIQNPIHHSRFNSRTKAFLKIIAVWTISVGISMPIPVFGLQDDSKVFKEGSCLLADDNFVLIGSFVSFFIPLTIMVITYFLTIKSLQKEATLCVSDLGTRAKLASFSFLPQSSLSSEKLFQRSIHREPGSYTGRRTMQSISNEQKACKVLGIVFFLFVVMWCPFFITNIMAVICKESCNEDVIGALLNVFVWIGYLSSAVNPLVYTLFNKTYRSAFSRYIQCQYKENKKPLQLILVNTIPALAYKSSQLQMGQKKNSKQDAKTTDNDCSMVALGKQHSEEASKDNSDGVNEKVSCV
D(2) dopamine receptor (Homo sapiens), sequence (P14416 whole entry, looked up): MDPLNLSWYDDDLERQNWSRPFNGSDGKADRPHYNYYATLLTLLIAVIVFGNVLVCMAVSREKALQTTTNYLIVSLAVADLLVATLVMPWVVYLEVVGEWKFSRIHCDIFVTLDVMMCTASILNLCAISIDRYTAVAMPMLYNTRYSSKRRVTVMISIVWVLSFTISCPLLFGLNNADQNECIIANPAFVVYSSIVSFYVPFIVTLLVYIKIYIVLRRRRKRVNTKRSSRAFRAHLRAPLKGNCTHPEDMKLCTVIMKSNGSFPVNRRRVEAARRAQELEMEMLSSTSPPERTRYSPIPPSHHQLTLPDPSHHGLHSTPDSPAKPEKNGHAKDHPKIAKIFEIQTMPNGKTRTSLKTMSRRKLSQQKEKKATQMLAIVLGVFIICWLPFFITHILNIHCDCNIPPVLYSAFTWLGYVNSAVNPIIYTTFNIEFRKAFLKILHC
KiSS-1 receptor (Homo sapiens), sequence (Q969F8 whole entry, looked up): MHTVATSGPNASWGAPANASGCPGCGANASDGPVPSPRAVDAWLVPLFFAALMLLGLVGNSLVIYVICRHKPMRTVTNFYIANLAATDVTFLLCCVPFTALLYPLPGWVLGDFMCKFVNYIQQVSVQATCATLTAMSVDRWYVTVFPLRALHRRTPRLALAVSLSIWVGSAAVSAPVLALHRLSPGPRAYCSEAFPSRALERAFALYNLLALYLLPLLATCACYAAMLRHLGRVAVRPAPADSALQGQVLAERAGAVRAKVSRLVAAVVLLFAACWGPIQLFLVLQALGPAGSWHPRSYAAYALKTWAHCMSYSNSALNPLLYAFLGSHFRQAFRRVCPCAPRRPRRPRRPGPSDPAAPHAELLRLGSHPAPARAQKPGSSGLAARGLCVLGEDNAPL
Muscarinic acetylcholine receptor M1 (Homo sapiens), sequence (P11229 whole entry, looked up): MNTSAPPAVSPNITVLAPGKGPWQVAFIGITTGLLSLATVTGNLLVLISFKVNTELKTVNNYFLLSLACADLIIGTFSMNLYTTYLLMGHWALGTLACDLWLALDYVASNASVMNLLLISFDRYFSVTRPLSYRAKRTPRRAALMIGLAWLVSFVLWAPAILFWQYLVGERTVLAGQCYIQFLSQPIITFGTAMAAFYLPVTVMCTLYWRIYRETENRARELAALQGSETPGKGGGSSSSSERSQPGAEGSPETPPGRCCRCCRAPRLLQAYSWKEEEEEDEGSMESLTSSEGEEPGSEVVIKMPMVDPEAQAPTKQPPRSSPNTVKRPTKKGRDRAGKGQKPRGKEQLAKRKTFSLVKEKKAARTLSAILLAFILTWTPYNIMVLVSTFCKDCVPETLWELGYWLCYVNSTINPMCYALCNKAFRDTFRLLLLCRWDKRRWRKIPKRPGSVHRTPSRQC

With `O=C(O)CC(O)(CC(=O)O)C(=O)O`, the Potency entry in assay [1], in assay [2], in [3], in assay [4], in [5] and in [6] was “inactive” throughout. Further, the Potency result in assay [7], in assay [8], in [9], in [10], in [11] and in [12] was “inactive” each time. Further, the Potency result in [13], in [14] and in [15] was “inactive” in each case.
As for `O=C(NCO)NCO`, the Potency result in assay [1], in [2], in [3], in assay [4], in assay [5] and in assay [6] was “inactive” throughout. Also, the Potency entry in [7], in [8], in assay [9], in assay [10], in assay [16] and in assay [17] was “inactive” in each case. In addition, the Potency result in assay [18], in assay [19], in assay [11], in assay [12], in [13] and in assay [14] was “inactive” in each case. Moreover, in [15], the Potency result was “inactive”.
As to `Nc1ncc([N+](=O)[O-])s1`, the Potency result in assay [1], in [2], in assay [3], in assay [4], in [5] and in assay [6] was “inactive” throughout. In addition, the Potency entry in [7], in [8], in [10], in assay [16], in assay [17] and in [18] was “inactive” in each case. Also, the Potency result in assay [19], in assay [11], in assay [12], in [13] and in assay [14] was “inactive” each time.
Take `CNC(=O)Oc1cccc2c1OC(C)(C)O2`: the Potency result in [1], in [2], in assay [3], in [4], in [5] and in assay [6] was “inactive” in each case. The Potency entry in assay [7], in assay [8], in [9], in assay [10], in assay [16] and in [17] was “inactive” each time. In addition, the Potency entry in assay [18], in assay [19], in assay [11], in assay [12], in assay [13] and in assay [14] was “inactive” each time. The Potency entry in assay [15] is “inactive”.
As for `CCOP(=S)(OCC)Oc1nc(Cl)c(Cl)cc1Cl`, the Potency result in assay [1], in assay [3], in assay [4], in [5], in assay [6] and in [7] was “inactive” in each case. For the same molecule, the Potency result in [8], in assay [9], in assay [10], in assay [16], in assay [17] and in [18] was “inactive” each time. The Potency entry in [13], in [14] and in [15] was “inactive” each time. The Potency in assay [2] was 27.4 µM (active) and 61.1 µM (active).
Consider `Clc1ccc(C(c2ccc(Cl)cc2)C(Cl)(Cl)Cl)cc1`, for which, in [1], the Potency is 38.8 µM (active). Besides, the Potency entry in assay [2], in assay [3], in assay [4], in [5], in assay [6] and in assay [7] was “inactive” throughout. Moreover, the Potency entry in [8], in assay [9], in assay [16], in assay [17], in [18] and in assay [19] was “inactive” in each case. Also, the Potency entry in assay [11], in [13] and in assay [14] was “inactive” each time.
Take `COC(=O)Cc1ccccc1`: the Potency result in assay [1], in [2], in assay [3], in [4], in [5] and in assay [6] was “inactive” throughout. Moreover, the Potency result in assay [7], in assay [8], in assay [9], in assay [10], in assay [16] and in assay [17] was “inactive” throughout. Further, the Potency result in assay [18], in assay [19], in assay [11], in [12], in assay [13] and in assay [14] was “inactive” throughout. The Potency result in [15] is “inactive”.
In the case of `CCC(C)(C)c1ccc(O)c(C(C)(C)CC)c1`, the Potency in [1] was 13.5 µM (active) and 24.3 µM (active); in assay [2] it was 7.7 µM (active); in assay [8], “inactive and 25.7 µM (active)”; in [9], 18 µM (active) and 22.9 µM (active); in assay [18], 20.9 µM (active); in assay [15], “inactive and 43.3 µM (active)”. For the same molecule, the Potency result in assay [3], in assay [4], in assay [5], in assay [6], in assay [20] and in [19] was “inactive” each time. The Potency entry in [13] and in assay [14] was “inactive” each time.

Source of the values: PubChem BioAssay (Tox21).
